KB-3-1 cytotox – qHTS assay for MDR1-selective chemotherapeutics: Primary screen using the parental adenocarcinoma cell KB-3-1. 400,000 tested, 1.4% active. AID 1347075, 2019. KB-3-1 viability, CellTiter-Glo ATP luminescence, 72 h. Potency, µM (titrated, usually from 46.1 µM), hits mostly cytotoxic; note: nearly all actives have a fitted effect of over 60% in size
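KB-3-1 parental drug-naive adenocarcinoma cells in DMEM/10% FBS, incubated 72 h at 37 C with pin-transferred compounds across a concentration series. Viability by CellTiter-Glo luminescence; concentration-response curves fitted after normalization.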
KB-V1 cytotox – qHTS assay for MDR1-selective chemotherapeutics: Primary screen using the drug-selected MDR subline cells KB-V1; Potency, µM (doses to about 46.1 µM), usual class: cytotoxic; 400,000 tested, 3.4% active; AID 1347076, 2019; KB-V1 MDR cells viability, CellTiter-Glo, 72 h; note: nearly all actives have a fitted effect of over 60% in size
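Compound-treated KB-V1 multidrug-resistant cells, 72 h, 37 degrees C; viability by CellTiter-Glo. Fitted qHTS curves give the values.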
HT1080 IDH1KD tx – qHTS for induction of synthetic lethality in tumor cells producing 2HG: qHTS for the HT-1080-IDH1KD cell line; HT-1080 IDH1 knockdown viability, ATP luminescence, 48 h; Potency, µM (doses to about 46.1 µM), hits mostly cytotoxic; 360,000 tested, 2% active; AID 686971, 2013
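In this qHTS, HT-1080 cells depleted of IDH1 are exposed for 48 h at 37 °C to compound titrations. Toxicity is scored from CellTiter-Glo luminescence, with DMSO as full viability and medium alone as none.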
IL1B secr inh – qHTS for Inhibitors of Inflammasome Signaling: IL-1-beta AlphaLISA Primary Screen | 360,000 tested, 4.7% active | activity change, % at 57.5 µM | THP-1 LPS/ATP IL-1B secretion, AlphaLISA, 16 h; stronger effect = lower value; in the data active = activity change below about -50%; inconclusive = mostly about -30% to -49%
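THP-1 cells pretreated 1 hr with compounds (up to 57.5 uM final), then stimulated with LPS (250 ng/mL final) plus ATP (1.25 mM final); secreted IL-1B measured by AlphaLISA after 16 hr, decreased signal indicating inhibition.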
HT1080NT lethal – qHTS for induction of synthetic lethality in tumor cells producing 2HG: qHTS for the HT-1080-NT fibrosarcoma cell line. HT-1080-NT fibrosarcoma viability, CellTiter-Glo ATP luminescence, 48 h. Potency, µM (doses to about 46.1 µM), hits mostly cytotoxic. 360,000 tested, 1.6% active;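 note: NT is the 2HG producing partner of a matched IDH1 knockdown line; nearly all actives have a fitted effect of over 55% in size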
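Compounds were tested in concentration-response format on HT-1080-NT cells for 48 hours at 37 degrees C. Cell viability came from CellTiter-Glo luminescence; curves were classified by r2, response magnitude and activity.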
A number is an active result; n = inactive; u = inconclusive; x = no result given; ! = not active in a repeat; [ ] = dose if it differs, or a comment. Only some compounds are listed: those with a hit (about 8.8% of all), similar ones and a draw of the others. Unless noted, calls come from the whole dose curve; as a rule, active = well fitted curve in the direction sought with a large enough effect; inconclusive = small, poorly fitted or top-dose-only effect, or another doubt; inactive = no such curve, though single readings can be large; an effect the other way counts as inactive or inconclusive.

SMILES	KB-3-1 cytotox	KB-V1 cytotox	HT1080 IDH1KD tx	IL1B secr inh	HT1080NT lethal
CN(C)C=NC(=O)c1cn(-c2ccc(F)cc2)c(=O)c2ccccc12	n	n	n	n	n
COC(=O)C(C)Oc1cc(OC(C)C(=O)OC)c2c(C)c(Cl)c(=O)oc2c1 (stereo not drawn)	n	n	n	n	n
O=C(CN1CCN(S(=O)(=O)c2ccc(F)cc2)CC1)Nc1cccc(C(F)(F)F)c1	n	u	n	-69	n
CCCCCC(=O)N1CC2(CC(c3cccc(NC(=O)COc4ccc(Cl)cc4)c3)=NO2)C[C@@H]1C(N)=O (stereo partly drawn)	u	n	n	-67	n
O=C(CN1C(=O)NC2(CCCCC2)C1=O)Nc1ccc2[nH]c(=O)[nH]c2c1	n	n	n	n	n
CCC1=Nc2cc(C(=O)NCCN3CCOCC3)ccc2Sc2ccc(Br)cc21	n	n	n	n	n
COc1cc(CNCc2ccccc2)c(Br)cc1OC1CCCC1	n	n	u	-55	u
CCCCn1c(N)c(N(CCOC)C(=O)CCCc2cccs2)c(=O)[nH]c1=O	n	n	n	n	n
CCOc1ccc(CCNC(=O)CS(=O)(=O)Cc2nc(-c3ccccc3F)oc2C)cc1	n	u	n	-61	n
Cc1cc(NCCCn2ccnc2)n2ncc(-c3ccc(Cl)cc3)c2n1	n	n	11µM	u	11µM
COC(=O)COc1cccc2c(=O)n(CC(=O)N3CCCCC3)ccc12	n	n	n	n	n
CCC12CN(C(=O)c3ccc(C)cc3)CC(CC)(CN(C(=O)c3ccc(C)cc3)C1)C2=O	n	5.2µM	n	n	n
O=C(Nc1nc2ccc(F)cc2s1)c1nc(S(=O)(=O)Cc2ccccc2)ncc1Cl	n	n	x	x	x
COc1ccc(NC(=O)CN(Cc2ccco2)Cc2ccco2)cc1S(=O)(=O)N1CCCCC1	u	n	n	n	n
COc1cccc(N2CC(O)=C(c3nc4ccccc4s3)C2=N)c1	7.3µM	3.3µM	u	n	u
Cc1nc(NC(=O)c2ccc(F)cc2)sc1C(=O)Nc1ccc2c(c1)CCC2	n	n	n	n	u
Cc1cccc(/C=N/NC(=O)c2cc(C)nc3ccccc23)n1	n	u	n	n	n
Cc1cc(C)c2[nH]c(=O)c(CN(Cc3cccnc3)C(=S)NCCCN(C)C)cc2c1	n	n	n	n	n
CC(C)NC(=S)NNc1ncnc2sc3c(c12)CC(C)(C)OC3	n	n	n	n	n
O=C(OCC(=O)N1CCN(C(=O)c2ccco2)CC1)c1cc(-c2ccco2)nc2ccccc12	n	u	n	n	n
Cc1cc([N+](=O)[O-])ccc1NC(=O)c1cncc(Br)c1	n	u	n	-66.6	n
CC(=O)Nc1ccc(S(=O)(=O)N(C)c2ccccc2)cc1	u	u	n	n	n
CCN(CC)S(=O)(=O)c1ccc2c(c1)C(=NO)c1cc(S(=O)(=O)N(CC)CC)ccc1-2	6.5µM	12µM	7.3µM	n	18µM
O=C(Nc1ccc2c(c1)C(=O)N(CC1CCCO1)C2=O)c1ccc(Cl)c(Cl)c1 (stereo not drawn)	n	21µM	n	n	n
COc1ccc(C)cc1NC(=O)c1ccc([N+](=O)[O-])cc1[N+](=O)[O-]	n	n	n	n	n
SMILES	KB-3-1 cytotox	KB-V1 cytotox	HT1080 IDH1KD tx	IL1B secr inh	HT1080NT lethal
Cc1ccc(C(=O)OCC(=O)N(C)c2ccccc2)c(C)c1	n	n	n	u	n
Cc1cc(C)nc(NC(=S)NC(=O)c2ccccc2F)n1	n	n	n	x	n
CCOC(=O)C[C@H]1c2ccccc2S(=O)(=O)N1Cc1ccc(Cl)cc1	u	16µM!	n	n	n
CCn1cc(C(=O)O)c(=O)c2cc(F)c(N/N=C/c3ccccc3[N+](=O)[O-])cc21	n	13µM	n	n	n
Cc1cccc(NC(=O)C(=O)NCC2CCCN2S(=O)(=O)c2cccs2)c1 (stereo not drawn)	n	u	n	n	n
CCN(CC)CCNc1nc2cc(OC)c(OC)cc2c2nc(-c3ccccc3)nn12	16µM	9.2µM	n	x	n
Cc1nc([N+](=O)[O-])c(Sc2nc3ccccc3n2C)n1Cc1ccccc1	n	n	u	-105	n
Cc1cc(C(=O)N/N=C/c2ccc([N+](=O)[O-])s2)c2ccccc2n1	u	n	u	-79	u
CCCCN(CC)CCCNC(=S)Nc1ccc2nc(N3CCN(CC)CC3)cc(C)c2c1	n	n	u	u	16.4µM
COc1ccc(C(=O)NNC(=S)NC(=O)C(C)(C)C)cc1	u	n	u	-102	n
O=C(CCC(=O)N(CC(=O)NC1CCCC1)C1CCCCC1)Nc1ccccn1	n	n	n	n	n
CC(C)C[C@@H](CN1CCC[C@@H]1CN1C(=S)NC[C@@H]1Cc1ccc(O)cc1)N1C[C@H](Cc2ccc(O)cc2)N(CC2CCCCCC2)C1=S	u	u	18µM	-82	u
CCN(CCCNC(=O)c1nn(-c2ccc(OC)c(Cl)c2)c(=O)c2c1c1ccccc1n2C)c1ccccc1	n	n	x	x	x
CN(C)CCOCCOc1ccc(Cl)cc1C(C)(C)C	n	u	u	-56	u
COc1ccc(CNc2ncnc3sccc23)cc1OC	u	16.4µM	n	n	u
CCN(c1ccccc1)S(=O)(=O)c1c(C)nc2scc(C)n2c1=O	n	n	x	x	x
C=CCNCCCCOc1ccc(OCc2ccccc2)cc1	n	n	n	-51	n
COc1cc2c(cc1NC(=O)c1cccc([N+](=O)[O-])c1C)oc1ccccc12	u	n	u	-55	u
Cc1ccc(S(=O)(=O)c2nc(-c3ccccc3F)oc2N2CCCCC2)cc1	n	u	x	x	x
NC(=O)C1CCCNC1 (stereo not drawn)	n	n	n	-57	u
COc1cc(C2=NOC(C(=O)N3CCCc4ccccc43)C2)cc(OC)c1OC (stereo not drawn)	n	n	n	n	n[9.24 µM]
O=S(=O)(Nc1nc2ccccc2[nH]1)c1ccccc1	n	20.6µM	n	u	n
O=C(Nc1sc2c(c1C(=O)NCc1ccccc1)CCCC2)c1cc(=O)c2cc(Cl)ccc2o1	n	u	x	x	x
Cc1cc(C)cc(N(C(=O)c2cc3ccccc3oc2=O)C2C=CS(=O)(=O)C2)c1 (stereo not drawn)	n	n	n	-67.2	n
CCCCOC(=O)Nc1ccc(S(=O)(=O)Nc2ccc([N+](=O)[O-])cc2)cc1	n	20.6µM	n	n	n
O=C(Nc1nc(-c2ccccc2)cs1)c1ccc(N2CCOCC2)c([N+](=O)[O-])c1	u	1.8µM	u	u	u
Cc1nnnn1/C(=C\c1ccccc1)C(=O)OCC(=O)Nc1cccc(S(=O)(=O)N(C)C)c1	u	n	u	n	u
CCOC(=O)c1c(NC(=O)/C=C/C(=O)O)sc(C)c1-c1ccc(Cl)cc1	u	n	23µM	-71	u
